# Reference: PubChem BioAssay AID493185 (National Center for Advancing Translational Sciences (NCATS), 2011)
# Activity calls are given as the source filed them. Entries that show only a call come without a potency. The call rests on the fitted dose curve; in most records, active means well fitted activation curve with a large enough effect; inconclusive means small, poorly fitted or top-dose-only effect; inactive means no such curve, though single readings can be large or run the other way.
# Assay: Counterscreen for Identifying a Potential Treatment of Ataxia-Telangiectasia: Hit Validation
# Settings: cell-free AlphaLISA/AlphaScreen artifact counterscreen, PBS only, no cells; series mostly up to 76.9 µM
# Text: NIH Chemical Genomics Center [NCGC]
# NIH Molecular Libraries Probe Centers Network [MLPCN]
# Assay Submitter (PI): Wei Zheng and Yosef Shiloh
# Ataxia-telangiectasia (A-T) is a devastating and progressive disease for which, there is no cure. Although A-T is a multisystem disease, it is stereotyped characterized by its neurological symptoms such as truncal ataxia, due to cerebellar cortical degeneration of the Purkinje and granule cells. Other symptoms of A-T are telangiectasias (dilated blood vessels), primary immunodeficiency, marked sensitivity to ionizing radiation (IR), chromosomal instability and predisposition to cancer.
# The underlying genetic cause of A-T is null mutations in the ATM (A-T mutated) gene. ATM is a nuclear serine/threonine kinase that functions as a master regulator of the cellular responses to double strand breaks (DSBs) in the DNA. Upon activation by DSBs, ATM phosphorylates a plethora of downstream targets, including KAP-1 on […]. KAP-1 phosphorylation occurs shortly in response to DSBs and mediates global chromatin relaxation, which facilitates DSB repair. To screen for small molecules that will compensate for the loss of ATM in cells derived from A-T patients, we monitored KAP-1 phosphorylation as a readout for ATM-like activity using an AlphaLISA assay.
# 3. Library compounds, 23 nl, 76.7 - 0.61uM dilution series final concentration
# 4. Incubation, 60 min, 37C, 5% CO2, 95% humidity
# 6. Incubation, 30 min, 37C, 5% CO2, 95% humidity
# 7. Reagent, 1 ul, Premixed detection reagents and lysis buffer
# 8. Reagent, 1 ul, 0.6% Antifoam A
# 9. Incubation, 6 hr, 25C, 95% humidity
# 10. Readout, EnVision, EnVision plate reader. AlphaScreen 1536-well protocol
# PBS was dispensed into medium-binding white solid-bottom tissue culture treated Kalypsys plates with a Multidrop dispenser. Detection reagent and lysis buffer was 3.75nM Rab-a-pKAP1 antibody bound to 75 ng/ul AlphaScreen SA donor bead, 3.75 nM Biot-M-a-KAP1 antibody bound to AlphaLISA protein A acceptor bead, 0.5x protease inhibitor cocktail and 0.25x PerkinElmer lysis buffer. EnVision protocol for 1536-well AlphaScreen read (30ms excitation, 100ms read), about 10 min/plate. This assay is similar to the primary screen but is without cells. It aims to identify artifacts of the assay platform and unspecific hits.
# Potency means the concentration at half of the fitted maximal effect.
row,SMILES,Potency
1,Cc1ccc(C)c(NP(=O)(Oc2ccccc2)Oc2ccccc2)c1,inactive
2,CCCCC(=O)N/N=C/c1c(O)n(CCC2=CCCCC2)c(=O)[nH]c1=O,inactive
3,CCc1ccc(N2C(=O)NC(=O)/C(=C\C=C\c3ccco3)C2=O)cc1,inactive
4,CC(C)c1ccc(-n2c(O)c(C=NC(CCS(C)=O)C(=O)O)c(=O)[nH]c2=S)cc1 (stereo not given),inactive
5,Cc1cc(O)c2c(c1)C(=O)C13C(=C2O)C(=O)[C@H]2[C@@H](O)[C@@H]1[C@H]1[C@H](O)[C@@H]3C(=O)C3=C(O)c4c(O)cc(C)cc4C(=O)C312 (stereo not given in full),7.33 µM (active)
6,CN1CCN(c2ccc([N+](=O)[O-])c3no[n+]([O-])c23)CC1,inactive
7,CCCCn1c(O)c(C(=O)/C=C/c2c[nH]c3ccccc23)c(=O)[nH]c1=O,inactive
8,Cc1nc2ccccc2c(=O)n1-c1ccc(F)cc1F,inactive
9,O=C1Nc2ccccc2C1Cc1nc2ccccc2c(=O)n1-c1ccccc1 (stereo not given),inactive
10,CCN(CC)S(=O)(=O)c1cccc(N=Nc2c(O)n(CC)c(=S)n(CC)c2=O)c1,inactive
11,Cc1ccc(-n2c(O)c(C=NCC3CCCO3)c(=O)[nH]c2=O)c(C)c1 (stereo not given),inactive
12,Cc1cccc(N2C(=O)NC(=O)/C(=C\C=C\c3ccco3)C2=O)c1,inactive
13,CC1(C)C[C@H]2C=C(C=O)[C@]3(C=O)C[C@]3(C)[C@H]2C1,inactive
14,CCN1C(=O)N(CC)C(=O)C2(Cc3ccccc3N3CCN(c4ccccc4)CC32)C1=O (stereo not given),inactive
15,CCN(CC)S(=O)(=O)c1ccc(C(=O)NC2CN3CCC2CC3)cc1 (stereo not given),inactive
16,O=C(c1cccnc1)C1CCCN(Cc2nc(-c3cnccn3)no2)C1 (stereo not given),inactive
17,C/C=C/c1ccc2c(c1)OCO2,inactive
18,COC(=O)C1=C(c2ccc(OCc3ccccc3)cc2)C[C@@H]2CC[C@H]1N2C(=O)NCc1cccc(C(F)(F)F)c1,inactive
19,CN1CCCC(C(O)(c2ccccc2)c2ccccc2)C1 (stereo not given),inactive
20,CC(=O)OC1CC[C@]2(C#N)[C@H]3CC[C@]4(C)[C@H](C5C=CC(=O)O5)CCC4(O)C3CCC2(O)C1 (stereo not given in full),inactive
